Reference: PubChem BioAssay AID845 (Columbia University Molecular Screening Center, 2007)
In all, about 94,000 compounds went through this assay and about 390 (0.41%) were called active.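 How the source made its calls: active means cell count reduction more than 3 SD above the screen-wide mean (cut at about 70% in these data); inactive means the rest.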 Shown is part of a subset that was picked to be rich in actives.

assay: HUVEC cell count loss after compound exposure – imaging, Hoechst nuclear count, IL-1B stimulus, cytotoxicity control for IL-1B NFkB translocation project, primary screen (AID 845); settings: IL-1B stimulated, at 2 µM, hits give high values;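 further: normalized per plate to untreated control cells as the no-loss baseline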

Row | Compound | cell count reduction
1 | C/C=C/C(=O)Nc1nnc(C(C)C)s1 | 7.2% (inactive)
2 | CNC(=S)N1N=C(c2ccccc2)CC1c1ccc(Br)cc1 (configuration not stated) | -18.6% (inactive)
3 | O=C(NNC(=O)c1cccnc1)Nc1ccccc1 | 19.6% (inactive)
4 | COc1ccc(Nc2nc(-c3ccccc3)cs2)cc1 | 3.5% (inactive)
5 | O=C(Cc1ccc(S(=O)(=O)N2CCCC2)s1)NC1CCCCCC1 | -2.6% (inactive)
6 | Cc1ccc(SCC2=NNC(=O)C2)cc1 | -29.7% (inactive)
7 | CCC(C(=O)NCc1ccc(OC)cc1)n1nc(C)n2c(cc3occc32)c1=O (configuration not stated) | 9.6% (inactive)
8 | CC(=O)c1cnn(-c2cc(Oc3ccc(F)cc3)ncn2)c1C | -1.7% (inactive)
9 | Cc1ccc(OCCCC(=O)Nc2ccc(N3CCOCC3)cc2)cc1 | 10.3% (inactive)
10 | C=C(C)c1cccc(C(C)(C)NC(=O)N2CCN(c3ncccn3)CC2)c1 | 22.8% (inactive)
11 | C=C(C)C(=O)Nc1cccc(C(C)=O)c1 | 1.7% (inactive)
12 | CC(Oc1ccc(Cl)cc1)c1ccnn1S(C)(=O)=O (configuration not stated) | 7.5% (inactive)
13 | C=CCOc1ccc(Cl)cc1CNCCCN1CCOCC1 | 6.4% (inactive)
14 | COCC(C)NC(=O)c1ccc(-n2nc(C(F)(F)F)cc2-c2cccs2)cc1 (configuration not stated) | -9.2% (inactive)
15 | CC(C(=O)Nc1ccccc1-c1ccccc1)N1CCOCC1 (configuration not stated) | 91.2% (active)
16 | O=C(C(NS(=O)(=O)c1cccc2nsnc12)c1ccccc1)N1CCN(c2ccccn2)CC1 (configuration not stated) | -35.8% (inactive)
17 | COc1ccc(-c2cc(C(=O)n3cnc4ccccc43)c3ccccc3n2)cc1 | -10% (inactive)
18 | COc1ccc2c(c1OC)C(=O)c1ccccc1C2=O | -3.8% (inactive)
19 | COCCCNC(=O)CN1CCN(Cc2ccccc2Cl)C1=O | -10.5% (inactive)
20 | COc1ccc(-c2cc(C(=O)NCc3ccco3)no2)cc1OC | 3% (inactive)
21 | O=[N+]([O-])c1ccc(Oc2ccc(F)cc2Br)c2ccncc12 | 5.4% (inactive)
22 | CCc1cccc(C)c1N(C(=O)Cn1c(CO)nc2ccccc21)C(C)COC (configuration not stated) | -7.6% (inactive)
23 | O=C1/C(=C\Nc2ccccc2)CCN1c1ncccn1 | -32.2% (inactive)
24 | COc1ccc(OC)c(C(=O)CSc2nnc(-c3cccs3)o2)c1 | -23.7% (inactive)
25 | OC(CN1C2=NCCCN2c2ccccc21)c1ccc(Br)cc1 (configuration not stated) | 8.9% (inactive)

Row | Compound | cell count reduction
26 | O=C(CNC(=O)Cc1ccccc1)NCC(=O)OCC(=O)c1ccccc1Cl | -68.8% (inactive)
27 | O=c1[nH]n(-c2cccc(Cl)c2)c2ncccc12 | -27.9% (inactive)
28 | CC1CCCCN1S(=O)(=O)c1ccc(C(=O)Nc2nnc(-c3cccs3)o2)cc1 (configuration not stated) | -4.4% (inactive)
29 | COCCCNC(NC(=O)c1ccc(C)cc1)C(Cl)(Cl)Cl (configuration not stated) | -35.5% (inactive)
30 | CCOC(=O)c1c(NC(=O)/C=C/c2ccco2)sc(C)c1C | -43.8% (inactive)
31 | CSc1ccc(C#N)cc1NC(=O)c1ccc(Cl)cc1 | -20.7% (inactive)
32 | Cc1cc(=O)n2nc(N3CCCC(C(=O)N4CCN(C)CC4)C3)sc2n1 (configuration not stated) | 85.7% (active)
33 | COc1ccc(-c2nnc(SCC(=O)c3ccc4c(c3)OCCO4)o2)cc1 | -13.4% (inactive)
34 | COc1cc(/C=N/O)cc(Br)c1OCc1cccc(Cl)c1 | -29.3% (inactive)
35 | Cn1c(=O)c2c(ncn2CC(COCc2ccccc2Cl)OCc2ccccc2Cl)n(C)c1=O (configuration not stated) | 8.7% (inactive)
36 | Clc1ccc(CSc2nnc(/C=C/c3ccccc3)o2)c(Cl)c1 | -46.7% (inactive)
37 | COC(=O)CNC(=O)c1ccccc1[N+](=O)[O-] | 22.7% (inactive)
38 | Cc1ccc(-c2csc(SCC(=O)Nc3cc(C)on3)n2)cc1 | 8.8% (inactive)
39 | CC(Sc1nncn1C)C(=O)Nc1ccccc1-c1ccccc1 (configuration not stated) | 35.5% (inactive)
40 | Cc1nc(SCC(=O)N2CCc3ccccc3C2)c2c(C)c(C)sc2n1 | -25.7% (inactive)
41 | CCOC(=O)C1(S(=O)(=O)c2ccc(Cl)cc2)CCN(Cc2ccccc2)CC1 | -78.7% (inactive)
42 | O=C(Nc1cccn(Cc2c(Cl)cccc2Cl)c1=O)c1ccc(Cl)cc1 | -1.3% (inactive)
43 | O=C(Nc1ccccc1Cl)O/N=C(/c1ccccc1)c1ccccn1 | -21.6% (inactive)
44 | O=C(CN1CCCCCC1)N1c2ccccc2Sc2ccc(C(F)(F)F)cc21 | -33.3% (inactive)
45 | Cc1ccc(Oc2ccc3c(c2)C(=O)N(c2cccc4cccnc24)C3=O)cc1 | -63.9% (inactive)
46 | Cc1ccc(S(=O)(=O)N(c2cccc(C)c2)C2CCS(=O)(=O)C2)cc1 (configuration not stated) | 5.1% (inactive)
47 | O=C(O)CCCCc1nc2ccccc2s1 | 0.3% (inactive)
48 | O=C(/C=C/Nc1ccccc1OC(F)(F)F)C(F)(F)F | -22.1% (inactive)
49 | CCOc1cc(NC(=O)c2cnccn2)c(OCC)cc1NC(=O)c1ccc(C)cc1 | -42.4% (inactive)
50 | CSCCC(NC(=O)COc1ccccc1)C(=O)OCC(=O)c1cc2ccccc2o1 (configuration not stated) | -13.3% (inactive)

Row | Compound | cell count reduction
51 | O=C(CN1CCCCCC1)Nc1ccc(Br)cc1Br | 6.4% (inactive)
52 | CCN(CC)S(=O)(=O)c1ccc(N2CCOCC2)c(C(=O)O)c1 | 5.3% (inactive)
53 | Nc1ccc(C(=O)OCC(=O)NC2CCCc3ccccc32)cc1[N+](=O)[O-] (configuration not stated) | -106% (inactive)
54 | Cc1ccc(NC(=S)N/N=C2/CCCc3c(C)cc(C)cc32)cc1 | -6.1% (inactive)
55 | CCCOC(=O)Nc1sc2c(c1C(=O)OCC)CCC2 | 11.4% (inactive)
56 | Cc1nc2c(-c3ccccc3)c(C)[nH]n2c(=O)c1Cl | 86.7% (active)
57 | CCOCC(=O)Nc1sc2c(c1C(=O)OCC)CCCC2 | 92% (active)
58 | CC(C)CNS(=O)(=O)c1ccc(OCC(=O)Nc2ccc3c(c2)OCO3)c(Cl)c1 | -38.8% (inactive)
59 | O=C1c2ccccc2C(=O)c2c1cccc2N1CCN(CCO)CC1 | -12.4% (inactive)
60 | O=C(CNS(=O)(=O)c1ccc(Br)s1)N1CCN(C(=O)c2ccco2)CC1 | 15.9% (inactive)
61 | CCOC(=O)COc1cc(OCC(=O)OCC)c2c(=O)cc(-c3ccccc3)oc2c1 | 7.8% (inactive)
62 | CC/C(O)=N\S(=O)(=O)c1ccc(N=NN(C)C)cc1 | -5.3% (inactive)
63 | CCc1c(O)nc(SCC(=O)Nc2ccccc2)n(C(C)CC)c1=O (configuration not stated) | -2.8% (inactive)
64 | c1cnc(Nc2nc(-c3ccc4ccccc4c3)cs2)nc1 | 22.7% (inactive)
65 | Cc1cccc(CCNS(=O)(=O)c2ccc(S(=O)(=O)NC3CCCC3)cc2)c1 | -6.4% (inactive)
66 | CCOC(=O)c1ccc2c(c1)nc(C)n2CC | 8.9% (inactive)
67 | CC12CCC(C(=O)N3CCN(c4ncccn4)CC3)(c3nc4ccccc4nc31)C2(C)C (configuration not stated) | 82.1% (active)
68 | Cc1cc(-c2ccccc2)n2nc(C)c(-c3ccccc3)c2n1 | -18.8% (inactive)
69 | CC1(C)N=C(c2ccccn2)C(C)(C)N1O | 10.6% (inactive)
70 | CNS(=O)(=O)c1cnccc1N1CCN(c2cccc(C)c2)CC1 | -0.7% (inactive)
71 | O=C(c1ccc(CN2CCOCC2)cc1)N1CCN(c2ccccc2F)CC1 | 2.7% (inactive)
72 | CCCC(O)(c1ccc(OC)cc1)C(CN(C)C)c1ccccc1 (configuration not stated) | -16.3% (inactive)
73 | COC(=O)c1cc(NC(=O)CC2C(=O)NCCN2C(=O)c2ccc(F)cc2)cc(C(=O)OC)c1 (configuration not stated) | -3.7% (inactive)
74 | Cc1ccc(Nc2nnc(SCc3ccccc3)s2)cc1 | 22.5% (inactive)
75 | CN1CCN(S(=O)(=O)c2ccc(N3CCN(S(=O)(=O)c4cccs4)CC3)nc2)CC1 | -0.9% (inactive)

Row | Compound | cell count reduction
76 | COc1ccc(C)cc1NC(=O)CCS(=O)(=O)c1cccc2nonc12 | 0.3% (inactive)
77 | Cc1cccn2c(=O)c(/C=C(\C#N)S(=O)(=O)c3ccc(Cl)cc3)c(N3CCC(C(N)=O)CC3)nc12 | 28.1% (inactive)
78 | O=C(c1ccccc1-c1ccccc1)N1CCOCC1 | -0.4% (inactive)
79 | O=C(NCc1cccnc1)Nc1ccccc1F | 30.7% (inactive)
80 | Cc1cccc(C)c1NC(=O)c1ccc(CN2CCc3ccccc3C2)cc1 | -6.8% (inactive)
81 | COc1ccc(S(=O)(=O)N2CCCC(C(=O)N3CCN(C)CC3)C2)cc1C (configuration not stated) | -33.6% (inactive)
82 | Cc1[nH]n(-c2cccc(Cl)c2)c(=O)c1-c1ccc(Cl)cc1 | -1.3% (inactive)
83 | Cc1oc2nc(SCC(=O)Nc3ccc(S(N)(=O)=O)cc3)nc(NC(=O)c3ccccc3)c2c1C | 13.5% (inactive)
84 | CN(C(=O)CSc1nc(C2CC2)nc2ccccc12)c1nc(-c2ccccc2)cs1 | 0.9% (inactive)
85 | CC(=O)c1nn(-c2cccc(Br)c2)cc1C(=O)c1cccc2ccccc12 | -1.6% (inactive)
86 | O=C(NC1=NCCS1)[C@H](Cc1ccccc1)N1C(=O)c2ccccc2C1=O | -5.1% (inactive)
87 | COC(=O)C(C)C1Sc2ccccc2NC1=O (configuration not stated) | 90.9% (active)
88 | Cc1nc(SCC(=O)c2ccccc2)c([N+](=O)[O-])[nH]1 | -10.8% (inactive)
89 | CCOc1ccc(CN2CCCN(C)CC2)cc1 | -10.1% (inactive)
90 | COc1ccc(C(C#N)Nc2ccc(C)cc2)cc1 (configuration not stated) | -28.6% (inactive)
91 | CCCC(=O)Nc1nc2ccc(NC(=O)c3cccnc3)cc2s1 | -12.3% (inactive)
92 | CCOc1ccccc1NC(=O)C1CCCN(C(=O)Nc2ccccc2)C1 (configuration not stated) | -30.5% (inactive)
93 | Cc1ccccc1OCC(=O)NCC(=O)OCC(=O)c1ccc2ccccc2c1 | 13% (inactive)
94 | Cc1nnc(SCC(=O)NC2CCCC2)s1 | 22.6% (inactive)
95 | COc1cccc(NC(=O)c2nn(C34CC5CC(CC(C5)C3)C4)cc2[N+](=O)[O-])c1 | -1.4% (inactive)
96 | Cc1ccc(O/C=C2\OC(=O)c3ccccc32)cc1 | -34.7% (inactive)
97 | COc1ccc(F)cc1S(=O)(=O)Nc1ccc2c(c1)OCO2 | -1.3% (inactive)
